# This is one part of the list.
# Molecular target: Regulator of G-protein signaling 19 (Homo sapiens) (UniProt P49795)
# Assay: modulators of RGS–Galpha-o binding, primary screen, biochemical, multiplexed beads, flow cytometry, RGS4/7/8/16/19 (AID 1504);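 also: fluorescently labeled Galpha-o bound to GDP with aluminium fluoride binding biotinylated RGS beads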
# Details: multiplexed bead flow cytometry, measured here: RGS19 interaction, at 10 µM
smiles,measurement,value
CC(C)N(CC#CCC1(O)c2ccccc2-c2ccccc21)C(C)C,RGS19–Galpha-o binding response,78.4%

# — PubChem BioAssay
